Screens as filed in PubChem BioAssay.
A selection: hits, their analogues and other compounds. The true share with any hit is near 13%.
Shiga toxin inh – blocks Shiga toxin action in Vero cells | inhibition, % at 38.7 µM | 290,000 tested, 9.2% active | AID 2315 | Vero cells, Shiga toxin protein synthesis inhibition reporter; in the data active means inhibition mostly above about 28%, no sharp cut-off; inactive means mostly below about 43%; further: 0% is about no effect
HCV inh – HCV inhibition; Huh7.5.1 HCVcc-Cre infection, luciferase reporter, 44 h; Potency, µM (titrated, usually from 41.8 µM), without a hit: at the highest dose activity change, negative = inhibition, actives largely listed as inhibitors; 340,000 tested, 3.4% active; AID 651820; active means well fitted inhibition curve with a large enough effect; inconclusive means small, poorly fitted or top-dose-only effect, or another doubt; inactive means no such curve, though single readings can be large or run the other way; further: potency means the concentration at half of the fitted maximal effect; on the % scale 0 is the no-effect control and ±100 the full control effect
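A cell-based infection assay in which seeded cells (1,000 per well) receive test compound after 4 h, are inoculated with HCVcc-Cre at approximately 0.5 moi, and are incubated 44 h before luminescence detection.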
MARV entry inh – Marburg virus entry inhibition | 300,000 tested, 1.8% active | Potency, µM (doses to about 37.8 µM), without a hit: at the highest dose activity change, negative = inhibition, hits mostly inhibitors | Marburg virus pseudotyped entry inhibition, cell reporter; calls by dose curve; tested in HEK293 cells; further: potency means the concentration at half of the fitted maximal effect; on the % scale 0 is the no-effect control and ±100 the full control effect
FMDV antiviral – blocks foot and mouth disease virus | FMDV antiviral cell-based qHTS | Potency, µM (highest dose often 57.9 µM), for the others: at the highest dose activity change, negative = inhibition, usual class: inhibitors | 410,000 tested, 1.2% active | AID 1159524; calls by dose curve; tested in HEK293T cells; further: read-out not given here; potency means the concentration at half of the fitted maximal effect; on the % scale 0 is the no-effect control and ±100 the full control effect; nearly all actives have a fitted effect of over 45% in size
CHX counter – affects cycloheximide protein synthesis inhibition readout, counter-screen; max response, %; 300,000 tested, 12% active; cell reporter, cycloheximide protein synthesis inhibition counterscreen; in the data active means max response mostly above about 13%, no sharp cut-off; inactive means mostly below about 14%; further: read at 38.3 µM for the half of the compounds with a filed dose; 0% is about no effect
LASV entry inh – blocks Lassa virus binding to or entry into cells; Potency, µM (highest dose often 37.9 µM), for the others: top-dose activity change, negative = inhibition, usual class: inhibitors; Lassa virus pseudotype entry inhibition, cell reporter; 300,000 tested, 1.2% active; calls by dose curve; tested in HEK293 cells; further: potency means the concentration at half of the fitted maximal effect; on the % scale 0 is the no-effect control and ±100 the full control effect; nearly all actives have a fitted effect of over 50% in size
The depositor's hits bear a star; ? = inconclusive; . = not tested or not shown; + = active, no number; [ ] = remark or other dose.

SMILES	Shiga toxin inh	HCV inh	MARV entry inh	FMDV antiviral	CHX counter	LASV entry inh
CCOc1ccc(NC(=O)c2ccc(NC(=O)COC(=O)Cc3ccc(OC)cc3)cc2)cc1	60*	-5%	-3%[46.1 µM]	44%	18	1%
CC1CCCCN1C(=O)CSc1nnc(-c2ccccc2Cl)o1 (stereo not given)	.	.	?	54%	.	?
Cc1ccc(N(C)C(=O)c2cnc(N3CCOCC3)c3ccccc23)cc1C	.	.	.	-13%	.	?
COc1cccc(/C=C/c2nc(C#N)c(NCCc3ccccc3)o2)c1	.	.	1%[46.1 µM]	8%	.	0%[46.1 µM]
CCOc1ccc(S(=O)(=O)Nc2ccc(C(=O)NCC3(N4CCCCC4)CCCCC3)cc2)cc1	.	?	?	-5%	.	-5%
COC(=O)CC1COc2ccccc2N1C(=O)c1cc(OC)c(OC)c(OC)c1 (stereo not given)	27	11%	.	-10%	-1	.
N#C/C(=C/c1cccs1)c1nc2ccccc2[nH]1	64*	?	?	-1%	65*	12%
COC(=O)c1[nH]c2cccc(OC)c2c1NC(=O)CN1CC(C)OC(C)C1 (stereo not given)	-10	-18%	10%	-14%	-2	-12%
COc1ccc(C(=O)Nc2ccc(/C(C)=N/NC(=O)c3ccncc3)cc2)cc1	40	.	.	.	26*	.
Cc1c(/C(O)=C2\C(=O)C(=O)N(CCN(C)C)C2c2ccccc2)cnn1-c1ccccc1 (stereo not given)	111*	25%	6%[46.1 µM]	-6%	50*	12%[46.1 µM]
CCCc1nc2ccccc2c2nc(N)nn12	18	4%	3%	-3%	-1	20%
O=C1CC(c2ccccc2)Oc2cc(O)cc(O)c21 (stereo not given)	57*	-27%	.	33%	16*	.
COc1ccc(CCNC(=O)CSc2nc3ccsc3c(=O)n2Cc2ccccn2)cc1OC	.	.	.	15%	.	.
CN=Cc1sc2ccccc2c1O	33	-2%	8%	.	19*	2%
Fc1ccc(NC(=S)N2CCOCC2)c(F)c1	-10	15%	.	-13%	18	.
Cc1ccc(NC(=O)c2ccc(S(=O)(=O)C(F)F)cc2)c(C)c1	+	1%	5%	-13%	28*	1%
CCOC(=O)c1ccc(C(=O)OCC)nc1	35*	1%	-1%	45%	16*	12%
CCC(C)Sc1cc(C(F)(F)F)c(C(=O)Nc2ccc(Cl)cc2)cn1 (stereo not given)	3	22µM*	?	?	8	?
CC(=O)/C(N=Nc1ccc(SC(F)F)cc1)=C(\C)O	59*	?	.	22%	44*	.
NS(=O)(=O)c1cc(C(=O)NC2CCSc3ccccc32)ccc1Cl (stereo not given)	-14	-5%	-10%[46.1 µM]	17%	-4	4%
OCCCNc1c2c(nc3cc(-c4ccc(Cl)cc4)nn13)CCC2	40*	?	.	1%	5.9*	.
O=C(Nc1nc2c(s1)CCc1ccccc1-2)c1ccco1	81*	32µM*	?	-8%	50*	17%
CCS(=O)(=O)Nc1ccc(C2=NN(C(=S)Nc3ccccc3)C(c3ccco3)C2)cc1 (stereo not given)	18	?	?	28%	18*	?
CC(C)n1cc(/C=C/c2cc[n+](C)cc2)c2ccccc21	-1	32µM*	2.5µM*	?	-2	?
COc1ccc(-c2nncnn2)cc1	22	1%	1%	27%	16	-20%
SMILES	Shiga toxin inh	HCV inh	MARV entry inh	FMDV antiviral	CHX counter	LASV entry inh
O=C(NC(=S)Nc1ccccc1N1CCN(C(=O)c2ccccc2)CC1)c1cccs1	-7	-5%	.	-21%	-3	.
O=C(CNS(=O)(=O)c1cccs1)N1CCCC1	7	-5%	?	6%	-3	-2%
CCN1CCN(CCC(=O)Nc2ccc(C)cc2)CC1	-11	-4%	.	-13%	1	.
CCNC(=S)Nc1ccc(OCc2nc3ccccc3s2)cc1	.	?	?	33%	33*	?
CC(/C=N/NC(=O)CSc1nnc(SCc2ccccc2)s1)=C\c1ccco1	6	4%	1%	3%	14*	-3%
CCOC(=O)COc1c(OC)cc(Cl)cc1C1Nc2ccccc2C(=O)N1c1ccc(F)cc1 (stereo not given)	17	-24%	?	.	16	?
Cc1ccnc(NC(=O)c2cnc(Cl)c(Cl)c2)c1	116*	-3%	?	15%	32*	28%[46.1 µM]
